In ChEMBL document CHEMBL4513216, “Probing the Open Global Health Chemical Diversity Library for Multistage-Active Starting Points for Next-Generation Antimalarials” (ACS Infect Dis, 2020):
In all, about 69,000 compounds went through this assay and about 8,600 (12%) showed an effect of 50% or more. Shown is part of a subset that was picked to be rich in strong results.

Test system: Plasmodium berghei
Experiment: Screen against P. berghei liver stage (PbLuc), transformed with Luciferase, at 10uM
Assay type: functional, HepG2
Conditions: tested at 10 uM

Compound	INHIBITION
Cc1ccc(C(=O)O)c(N2Cc3cnc(C(C)(C)C)nc3C2)n1	-7.27%
CC(C)(C)OC(=O)Cn1nc(C2CC2)cc(C(F)(F)F)c1=O	32%
CCc1noc(CN2CCN(C(=O)N(CC)CC)CC2)n1	-7.31%
CCOCC1CN(Cc2ccc(F)cc2)Cc2nn(C)cc21 (stereo not drawn)	41.6%
CS(=O)(=O)N1CCC2(CC1)NCCn1c(-c3ccccc3)cnc12	-0.554%
CNS(=O)(=O)c1ccc(C(=O)NCCNc2ncccn2)cc1	33%
Cc1cc(N(C)CC2COc3ccccc3O2)nc(C)n1 (stereo not drawn)	83.5%
CC(C)n1ncc2c1NC(=O)CSC2C(F)(F)F (stereo not drawn)	-38%
c1ccn2c(SCC3CN=C(N4CCOCC4)S3)ncc2c1 (stereo not drawn)	0.705%
Cc1cnc(N2CCCn3c(nnc3CN(C)C(C)C)C2)nc1	-19.2%
O=C(NC(c1ccccc1)c1cccnc1)C1CC1 (stereo not drawn)	25.8%
CCc1cnc(CN(C)C2CCN(CC3CCC3)C2)o1 (stereo not drawn)	-0.532%
Cc1cnc(NC(=O)c2csc(NCC(C)C)n2)s1	83.8%
C[C@@H](N)C(=O)N1CC2(CCNCC2)c2cc(Cl)ccc21	33.4%
O=C(CCN1CCOCC1)NC(Cc1ccsc1)c1nccs1 (stereo not drawn)	5.055%
Cc1ccc(CN(C)C(=O)c2scnc2C)cc1	-11.19%
CCCOCC(=O)N1CCc2nc(NC)nc(C(=O)N3CCCC3)c2C1	-5.08%
O=C1N(Cc2cccnc2)CCC12CCCN(c1ncc(F)cn1)C2 (stereo not drawn)	-42%
N#Cc1ccnc(N2CCN(C3CCOC3=O)CC2)c1 (stereo not drawn)	-33.1%
CC(=O)NC1CCN(C(=O)Nc2ccc(SC(F)F)cc2)CC1	73.5%
Cc1ccc(NC(=O)CCc2cnn(C)c2)cc1F	22.3%
CC(C)c1nn(C)c(Cl)c1CNCc1ccc2c(c1)OCO2	27.8%
CNC(=O)[C@H]1C[C@@H]2CN(C(=O)c3ccoc3)C[C@@H]2N1S(C)(=O)=O	-15.2%

Compound	INHIBITION
CN(C)Cc1nn(C)c2c1CCN(C(=O)c1cccnc1)C2	17.4%
CC(C)Nc1nc(C(=O)Nc2ccccn2)cs1	-42.1%
Cc1nc(C(=O)N2CCCC2c2cnn(C)c2)ccc1C#N (stereo not drawn)	13.3%
CC(Nc1nc2c(cnn2C)c(=O)[nH]1)c1ccc(F)cc1 (stereo not drawn)	23.1%
Cn1c(=O)c2cc(C(=O)NCc3ccccn3)ccc2n(C)c1=O	26.3%
COCCNC(=O)NC(=O)CNc1c(F)cccc1N1CCCC1	-32.5%
CCO[C@@H]1CCN(C(=O)N(C)C)[C@@H]1Cc1cnn(C)c1	12.4%
Cc1cccnc1CC(C)Nc1ncc(C)c(N(C)C)n1 (stereo not drawn)	27.9%
CCn1cnnc1CNC(=O)N1CCN(c2nc(C)c(C)s2)CC1	60.5%
Cn1cc(C(=O)Nc2ccnc(Oc3ccccc3)c2)ccc1=O	16.8%
CC(C)CC(=O)N1C[C@H]2CCCN(S(=O)(=O)c3ccc(Cl)s3)[C@H]2C1	-29.9%
CCc1ncnc2c1CCN(C(=O)c1ccccn1)CC2	-0.813%
COc1ncccc1NC(=O)N1CCC(CNC(C)=O)CC1	7.9%
CCCc1nc(CN2CCCN(Cc3nccn3C)CC2)no1	25.6%
CCN1CCc2cc(C(=O)N(C)C)c(NCC3CC3)nc2CC1	37.2%
CCc1ncc2c(n1)CN(c1nc(C)ccc1C(=O)O)C2	9.55%
CCS(=O)(=O)N1CCC2(CCCN(c3ncc(F)cn3)C2)C1 (stereo not drawn)	55.5%
c1ccc(Oc2cccc(OC34CCCN(CC3)C4)c2)cc1 (stereo not drawn)	65.7%
CCN(CC)CCNCc1cc(O)c2cc(C)ccc2n1	16.3%
CC1(C)Cc2nc(C(C)(C)C)ncc2C(NC(=O)Cc2nnn[nH]2)C1 (stereo not drawn)	-0.71%
CSc1cccc(CN(C)C(=O)c2ccc(C3CCCNC3)cc2)c1 (stereo not drawn)	9.56%
Fc1ccccc1CN1C[C@@H]2OCCN(c3ncccn3)[C@@H]2C1	42.7%
CC(C)c1nn(C)c(N(C)C)c1CNCc1ccc2c(c1)OCO2	3.75%

Compound	INHIBITION
CNc1cnc(CC2COCCN(CCOc3ccccc3)C2)cn1 (stereo not drawn)	39.7%
Cc1n[nH]c(C)c1Sc1ccccc1NC(=O)N1CCOCC(O)C1 (stereo not drawn)	25.4%
CN(Cc1cccc(OC(F)(F)F)c1)C(=O)c1cnsn1	68.6%
O=C(NCc1nnc2n1CCCCC2)N1CCC2(CCCCC2)C1	47.9%
COCc1noc(Cn2c(=O)[nH]c3ccccc32)n1	74%
Cc1occc1C(=O)N1CCn2c(COCC3CC3)cnc2C1C (stereo not drawn)	39.3%
N#Cc1ccc(N2CCC3(CC2)CC(N2CCOCC2)CO3)cc1 (stereo not drawn)	73.2%
CCCc1cc(=O)[nH]c(-c2cccc(CN3CCCCCC3)c2)n1	43.9%
CN(Cc1nnc2n1CCC2)C(=O)CCc1ccc2c(c1)OCO2	-21.8%
CCS(=O)(=O)N1CCCn2cnc(COc3cccnc3)c2C1	14.6%
CCOCCC(=O)Nc1cccc(Cl)c1COC	33.7%
Cn1ccnc1C(=O)N[C@@H]1CN(Cc2ccc(F)cc2)[C@@H]2CCCO[C@@H]21	49.4%
CNC(=O)[C@@H]1C[C@@H](N)CN1C1CCN(Cc2ccccn2)CC1	27.6%
Cc1ccc(C(=O)N2C[C@@H](OCc3cccnc3)[C@H]3OCCC[C@H]32)o1	10.6%
COc1ncc(C2(O)CCN(Cc3ccccc3O)CC2)c(OC)n1	65.5%
Cc1nn(C)c(C)c1-c1ccnc(N2CCCN(CC(C)C)CC2)n1	24.3%
Cc1noc(CNC2CCCN(Cc3noc(C4CC4)n3)C2)n1 (stereo not drawn)	-52.5%
O=C(NC1CC1)c1nnn(-c2cccc(C(F)(F)F)c2)c1C1CC1	18.6%
CCN(CC)c1nc(Nc2cccc(C(C)O)c2)nc2ccccc12 (stereo not drawn)	87.2%
CCC1CN(C)c2ccccc2CN1C(=O)c1c[nH]c(=O)cc1C (stereo not drawn)	28.7%
CN1CCN(c2ccc(F)cc2NC(=O)NCCn2ccnc2)CC1	37.9%
CCC[C@@H]1CN(Cc2cc(C#N)n(C)c2C)C[C@H]1NS(C)(=O)=O	64.4%
